Assay [1] can be described thus: Nuclear factor erythroid 2-related factor 2/antioxidant responsive element (Nrf2/ARE) small molecule agonists: qHTS cell viability counter screen in human keratinocytes (AID 1919968; active means well fitted curve in the direction sought with a large enough effect in the repeat runs; an effect the other way counts as inactive or inconclusive; further: nearly all actives have a fitted effect of over 55% in size; further: potency means the concentration at half of the fitted maximal effect). The method, boiled down: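 Seed 1,500 KeratinoSens cells per well, then incubate 5 h at 37 C/5% CO2. Add compounds in DMSO and incubate 23 h. Add CellTiter-Fluor, wait 1 h and read fluorescence.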
(qHTS replaces the single test concentration by a dilution series.)

A short description of assay [2]: Nuclear factor erythroid 2-related factor 2/antioxidant responsive element (Nrf2/ARE) small molecule agonists: luciferase reporter gene qHTS assay in human keratinocytes (AID 1919969). Further: nearly all actives have a fitted effect of over 35% in size. Further: potency means the concentration at half of the fitted maximal effect. In general terms: A reporter such as luciferase makes a cellular process visible.
Assay [3] addresses KiSS-1 receptor (Homo sapiens) (UniProt Q969F8). Nature of the assay: Human kisspeptin (KISS1R) small molecule agonists, calcium flux assay in KISS1R-HEK293 cells (AID 1920064; active means well fitted curve in the direction sought with a large enough effect in the repeat runs; an effect the other way counts as inactive or inconclusive). The method, boiled down: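 Cells plated and incubated 18 h; dye added, 1 h at 37 C; compounds in DMSO pinned in; signal read at 480/540 nm every second for 3 min. Each compound tested at 15 concentrations in triplicate.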
(In general: Calcium flux is commonly read through the fluorescence of an indicator in the cells.)

A short description of assay [4]: G protein-coupled receptor (GPCR) small molecule agonists, calcium flux assay: HEK293 wild type cell line counter screen (AID 1920065). The method, boiled down:
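Counter-screen of the Tox21 10K library for non-specific calcium release: dye-loaded cells received compounds in DMSO and were monitored by kinetic fluorescence (480/540 nm, 3 min). Fifteen concentrations, run in triplicate.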

A short description of assay [5]: p53 small molecule agonists, cell-based qHTS assay with human liver microsomes (AID 1963577). The method, boiled down: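 Fluorescence of the beta-lactamase reporter in p53RE-bla cells, detected with LiveBLAzer substrate (2 h, room temperature, dark), served as the read-out after 16 h compound exposure at 37 C with human liver microsomes and NADPH, each 0.5 mg/mL final.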

Assay [6] can be described thus: p53 small molecule agonists, cell-based qHTS assay with rat liver microsomes (AID 1963578). In short, it runs like this:
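Cells carrying a p53 response element–beta-lactamase reporter were plated and rested 5 h, then dosed with compound in DMSO plus rat liver microsomes and NADPH, each at 0.5 mg/mL final. After 16 h at 37 C, LiveBLAzer substrate was added for 2 h.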

The nature of assay [7]: p53 small molecule agonists, cell-based qHTS assay with human liver microsomes: qHTS cell viability counter screen (AID 1963579). Further: nearly all actives have a fitted effect of over 45% in size. In short, it runs like this:
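Cytotoxicity counter screen: p53RE-bla, 4,000 cells/well; 5 h settle, 37 C/5% CO2; cpd + HLM 0.5 mg/mL + NADPH 0.5 mg/mL (final); 16 h, 37 C; CellTiter-Glo, 30 min RT, luminescence.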

Assay [8] can be described thus: p53 small molecule agonists, cell-based qHTS assay: qHTS cell viability counter screen (AID 1963581). Further: nearly all actives have a fitted effect of over 45% in size. Further: potency means the concentration at half of the fitted maximal effect. The method, boiled down:
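Cells: HCT-116 with p53 response element-driven beta-lactamase. Treatment: 16 h, 37 C, compounds in DMSO. Read: CellTiter-Glo luminescence after 30 min RT.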

Assay [9] is described as follows: p53 small molecule agonists, cell-based qHTS assay (AID 1963582; active means well fitted activation curve with a large enough effect in the signal ratio in the repeat runs, not every such curve was filed as active; the % refers to the signal ratio). The method, boiled down:
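Quantitative HTS in p53RE-bla cells: after a 5 h settling period, compounds delivered in DMSO were left on cells for 16 h at 37 C, and reporter induction was measured as fluorescence following 2 h substrate loading.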

For assay [10], the target named is 5-hydroxytryptamine receptor 2A (Homo sapiens) (UniProt P28223). Nature of the assay: 5-hydroxytryptamine receptor 2A (HTR2A) small molecule antagonists, cell-based qHTS assay (AID 1963586). Further: nearly all actives have a fitted effect of over 45% in size. In short, it runs like this: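 Antagonist-mode intracellular calcium assay: DOI (4 nM) added after 5 min compound pre-incubation at room temperature to dye-loaded HTR2A-CHO cells. Fluorescence followed for 3 min, sampled every second.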
5-hydroxytryptamine receptor 2A (Homo sapiens), sequence (P28223 whole entry, looked up): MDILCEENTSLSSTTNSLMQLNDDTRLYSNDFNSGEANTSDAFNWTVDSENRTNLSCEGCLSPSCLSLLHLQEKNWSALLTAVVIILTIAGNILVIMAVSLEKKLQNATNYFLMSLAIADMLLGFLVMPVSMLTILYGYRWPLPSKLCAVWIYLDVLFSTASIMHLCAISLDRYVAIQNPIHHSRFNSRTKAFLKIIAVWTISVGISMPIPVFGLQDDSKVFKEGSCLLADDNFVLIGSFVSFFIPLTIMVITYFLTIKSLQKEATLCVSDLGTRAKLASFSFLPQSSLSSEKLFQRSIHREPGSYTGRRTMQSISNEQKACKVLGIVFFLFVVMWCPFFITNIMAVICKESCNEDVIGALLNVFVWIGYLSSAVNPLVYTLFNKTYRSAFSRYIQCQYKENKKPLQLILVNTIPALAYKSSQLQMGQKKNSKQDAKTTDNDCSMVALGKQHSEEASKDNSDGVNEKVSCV

For assay [11] the target is unchanged. The assay can be described thus: 5-hydroxytryptamine receptor 2A (HTR2A) small molecule agonists, cell-based qHTS assay (AID 1963587). Further: nearly all actives have a fitted effect of over 30% in size. The method, boiled down:
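Kinetic calcium-flux fluorescence (2 min, 1 sec intervals) after compound addition in agonist mode. HTR2A-CHO cells were cultured 18 h, then dye-loaded 1 h at 37 C.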

The target of assay [12] is Muscarinic acetylcholine receptor M1 (Homo sapiens) (UniProt P11229). The assay can be described thus: Cholinergic receptor muscarinic 1 (CHRM1) small molecule agonists, cell-based qHTS assay (AID 1963589). Further: nearly all actives have a fitted effect of over 35% in size. The method, boiled down: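 Agonist-mode qHTS in CHO cells stably carrying human muscarinic M1. Intracellular calcium is tracked by fluorescence every second after compound transfer; each compound runs at 15 concentrations in three independent runs.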
Muscarinic acetylcholine receptor M1 (Homo sapiens), sequence (P11229 whole entry, looked up): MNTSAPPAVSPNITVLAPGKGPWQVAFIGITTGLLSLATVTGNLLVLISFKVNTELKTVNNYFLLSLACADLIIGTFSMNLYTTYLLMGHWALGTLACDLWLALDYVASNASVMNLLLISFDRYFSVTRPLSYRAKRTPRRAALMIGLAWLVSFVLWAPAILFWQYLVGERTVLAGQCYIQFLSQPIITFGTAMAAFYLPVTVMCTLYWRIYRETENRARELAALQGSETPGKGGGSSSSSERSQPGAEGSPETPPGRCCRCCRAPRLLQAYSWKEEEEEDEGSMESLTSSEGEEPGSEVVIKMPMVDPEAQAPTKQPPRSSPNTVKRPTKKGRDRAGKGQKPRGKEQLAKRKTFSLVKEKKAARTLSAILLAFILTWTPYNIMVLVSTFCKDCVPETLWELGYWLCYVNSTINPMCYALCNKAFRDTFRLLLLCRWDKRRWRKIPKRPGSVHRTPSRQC

Assay [13] is described as follows: cAMP Responsive Elements (CRE) small molecule agonists, cell-based qHTS assay (AID 1963590). The method, boiled down:
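Agonist mode qHTS in CRE-bla HEK 293T cells: compounds dosed from DMSO for 3 h at 37 C/5% CO2, followed by LiveBLAzer B/G FRET substrate for 2 h at room temperature.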

A short description of assay [14]: cAMP Responsive Elements (CRE) small molecule antagonists, cell-based qHTS assay (AID 1963591; active means well fitted inhibition curve with a large enough effect in the signal ratio in the repeat runs, not every such curve was filed as active; the % refers to the signal ratio). The method, boiled down: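 Antagonist mode: test compounds are co-incubated with the adenylyl cyclase activator NKH477 (0.25 uM final) on CRE-bla HEK293T cells for 3 h at 37 °C, followed by LiveBLAzer substrate loading.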
Assay [15] concerns the target D(2) dopamine receptor (Homo sapiens) (UniProt P14416). Nature of the assay: Dopamine D2 receptor (DRD2) small molecule antagonists, cell-based qHTS assay (AID 1963595; active means well fitted inhibition curve with a large enough effect in the signal ratio in the repeat runs, with a control signal flat; the % refers to the signal ratio). The method, boiled down: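 Stable D2 receptor HEK293 line, 24 h after seeding. Compound preincubated 10 min, then quinpirole (12 nM) with forskolin analogue NKH477 (200 nM), 30 min, room temperature. Detection by time-resolved FRET of cAMP.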

A short description of assay [16]: p53 small molecule agonists, cell-based qHTS assay with rat liver microsomes: qHTS cell viability counter screen (AID 1963580). Further: nearly all actives have a fitted effect of over 45% in size. In short, it runs like this: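 HCT-116 p53RE-bla, 4,000 cells/well, 5 h pre-incubation; cpd + rat liver microsomes 0.5 mg/mL + NADPH 0.5 mg/mL (final); 16 h, 37 C; CellTiter-Glo, 30 min RT; luminescence.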
The target of assay [17] is Muscarinic acetylcholine receptor M1 (Homo sapiens) (UniProt P11229). The assay can be described thus: Cholinergic receptor muscarinic 1 (CHRM1) small molecule antagonists, cell-based qHTS assay (AID 1963588). Further: nearly all actives have a fitted effect of over 40% in size. Further: potency means the concentration at half of the fitted maximal effect. The method, boiled down: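 CHRM1-CHO calcium-flux assay, antagonist mode. Cells were seeded 18 h, dye-loaded 1 h at 37 C and given compound for 5 min at RT, then acetylcholine was added at 50nM. FDSS fluorescence was read 3 min; 15 concentrations, three runs.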

The target of assay [18] is Beta-2 adrenergic receptor (Homo sapiens) (UniProt P07550). Nature of the assay: Adrenergic beta2 receptor (ADRB2) small molecule antagonists, cell-based qHTS assay (AID 1963592). Further: series mostly up to about 92 µM; nearly all actives have a fitted effect of over 50% in size. The method, boiled down:
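Cells (CHO, stable ADRB2 overexpression) incubated 18-20hr at 37C; compounds added from DMSO; agonist mix (1nM isoproterenol, 100uM IBMX, 25uM Ro-20-1724) added; 0.5hr RT; d2-cAMP and anti-cAMP-cryptate added; 1hr RT; 665/615 nm read.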

Assay [19] shares this target. Nature of the assay: Adrenergic beta2 receptor (ADRB2) small molecule agonists, cell-based qHTS assay (AID 1963593).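 Further: CHO cells stably overexpressing human ADRB2.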 In short, it runs like this: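 CHO cells stably over-expressing ADRB2 were plated overnight at 37C, then dosed with compounds plus a stimulation mix containing 100uM IBMX and 25uM Ro-20-1724 for 0.5hr at room temperature. cAMP was measured by HTRF competition, 1hr.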

Assay [20] concerns the target D(2) dopamine receptor (Homo sapiens) (UniProt P14416). Nature of the assay: Dopamine D2 receptor (DRD2) small molecule agonists, cell-based qHTS assay (AID 1963594). Further: nearly all actives have a fitted effect of over 35% in size. The method, boiled down: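 cAMP accumulation in DRD2-HEK293 cells measured by HTRF after 1 h detection; compounds added 10 min before NKH477 (200nM […]) forskolin-analogue stimulation, 30 min at room temperature, with Ro20-1724 present at 0.1 mM final.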

Structures are written as SMILES. Values joined by “and” are separate entries in the source; they are usually repeats but may differ in a detail not shown here. Equal values may be shown once. Inconclusive results are not listed. A structure can be active in one record and inactive in another. Active and inactive are the calls of the source. Unless noted, the call rests on the fitted dose curve.

D(2) dopamine receptor (Homo sapiens), sequence (P14416 whole entry, looked up): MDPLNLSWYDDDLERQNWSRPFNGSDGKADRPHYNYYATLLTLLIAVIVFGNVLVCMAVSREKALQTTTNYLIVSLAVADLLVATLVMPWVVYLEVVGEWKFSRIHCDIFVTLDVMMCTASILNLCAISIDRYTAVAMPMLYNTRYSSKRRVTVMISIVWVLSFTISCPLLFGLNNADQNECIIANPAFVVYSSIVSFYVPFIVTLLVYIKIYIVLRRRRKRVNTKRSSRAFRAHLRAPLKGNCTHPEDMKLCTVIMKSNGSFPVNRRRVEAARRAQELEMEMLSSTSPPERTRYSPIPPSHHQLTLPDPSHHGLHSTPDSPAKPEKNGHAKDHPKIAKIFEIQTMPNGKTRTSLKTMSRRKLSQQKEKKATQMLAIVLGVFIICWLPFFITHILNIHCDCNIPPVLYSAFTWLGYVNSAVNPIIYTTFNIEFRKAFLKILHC
Beta-2 adrenergic receptor (Homo sapiens), sequence (P07550 whole entry, looked up): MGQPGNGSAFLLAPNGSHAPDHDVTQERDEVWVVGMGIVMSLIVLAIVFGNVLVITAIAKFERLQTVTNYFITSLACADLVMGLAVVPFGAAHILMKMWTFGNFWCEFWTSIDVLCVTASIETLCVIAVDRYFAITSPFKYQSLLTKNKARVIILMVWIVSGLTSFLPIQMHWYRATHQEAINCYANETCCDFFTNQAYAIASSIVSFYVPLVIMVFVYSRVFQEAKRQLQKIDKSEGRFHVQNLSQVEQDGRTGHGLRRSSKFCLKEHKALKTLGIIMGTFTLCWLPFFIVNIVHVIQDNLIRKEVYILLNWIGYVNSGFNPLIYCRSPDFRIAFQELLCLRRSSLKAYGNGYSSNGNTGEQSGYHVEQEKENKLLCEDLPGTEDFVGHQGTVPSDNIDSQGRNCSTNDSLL
KiSS-1 receptor (Homo sapiens), sequence (Q969F8 whole entry, looked up): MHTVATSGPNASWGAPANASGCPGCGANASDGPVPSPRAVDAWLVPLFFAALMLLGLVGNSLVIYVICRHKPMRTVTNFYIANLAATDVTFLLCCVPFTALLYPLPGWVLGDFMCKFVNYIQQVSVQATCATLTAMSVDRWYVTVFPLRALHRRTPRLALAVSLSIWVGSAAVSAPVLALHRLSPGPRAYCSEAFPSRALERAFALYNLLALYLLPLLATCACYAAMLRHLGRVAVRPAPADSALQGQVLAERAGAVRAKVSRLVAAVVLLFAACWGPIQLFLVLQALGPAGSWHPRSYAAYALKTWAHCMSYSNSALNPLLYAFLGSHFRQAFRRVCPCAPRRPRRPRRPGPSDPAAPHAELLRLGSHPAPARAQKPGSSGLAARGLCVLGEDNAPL

As for `NC(=O)OCCCc1ccccc1`, the Potency entry in assay [1], in [2], in [3], in [4], in [5] and in assay [6] was “inactive” throughout. The Potency result in assay [7], in [8], in assay [9], in assay [10], in assay [11] and in assay [12] was “inactive” in each case. Further, the Potency result in assay [13], in [14] and in assay [15] was “inactive” each time.
As for `COC(=O)c1ccccc1CS(=O)(=O)NC(=O)Nc1nc(OC)cc(OC)n1`, the Potency entry in assay [1], in assay [2], in assay [3], in assay [4], in assay [5] and in [6] was “inactive” throughout. For the same compound, the Potency result in assay [7], in assay [16], in assay [9], in assay [10], in assay [11] and in assay [17] was “inactive” throughout. Also, the Potency entry in [12], in [13], in [14], in [18], in [19] and in assay [20] was “inactive” in each case. The Potency result in [15] was “inactive”.
In the case of `O=[N+]([O-])c1ccccc1`, the Potency entry in [1], in assay [2], in assay [3], in assay [4], in assay [5] and in assay [6] was “inactive” in each case. Further, the Potency result in assay [7], in assay [16], in [8], in [9], in assay [10] and in assay [11] was “inactive” each time. Besides, the Potency entry in [17], in assay [12], in assay [13], in assay [14], in [20] and in [15] was “inactive” in each case.
As for `ClCc1ccccc1`, the Potency entry in assay [1], in [2], in assay [3], in assay [4], in [5] and in [6] was “inactive” in each case. The Potency result in [7], in [16], in [8], in [9], in assay [10] and in assay [11] was “inactive” in each case. Also, the Potency result in assay [17], in assay [12], in assay [13], in assay [14], in [18] and in [20] was “inactive” in each case. For the same compound, in assay [15], the Potency entry was “inactive”.
For `CCc1ccccc1C`, the Potency entry in assay [1], in assay [2], in assay [3], in assay [4], in [5] and in [6] was “inactive” in each case. Moreover, the Potency entry in assay [7], in [16], in assay [8], in assay [9], in assay [11] and in assay [17] was “inactive” in each case. Further, the Potency result in assay [12], in assay [13], in [14], in assay [18], in assay [20] and in assay [15] was “inactive” each time.
`Cc1cccc(N)c1N`: the Potency result in assay [1], in [3], in assay [4], in assay [5], in assay [6] and in assay [16] was “inactive” in each case. Also, the Potency result in assay [8], in assay [9], in assay [10], in assay [11], in assay [17] and in [12] was “inactive” in each case. In addition, the Potency result in assay [13], in assay [14], in assay [19], in assay [20] and in assay [15] was “inactive” in each case. Besides, in [2], the Potency was 2.35 µM (active) and 48.6 µM (active).
Consider `Clc1ccc(C(c2ccc(Cl)cc2)C(Cl)Cl)cc1`, for which the Potency in assay [1] was 27.8 µM (active); in assay [2] it was 15.6 µM (active) and inactive; in assay [8], 41.4 µM (active); in [17], 0.135 µM (active). The Potency entry in [3], in assay [4], in [5], in assay [6], in assay [7] and in assay [16] was “inactive” each time. For the same compound, the Potency result in [9], in assay [10], in assay [11], in assay [12], in assay [14] and in assay [18] was “inactive” throughout. The Potency entry in assay [20] and in assay [15] was “inactive” throughout.

(Values after PubChem BioAssay (Tox21).)
